# Laboratory results as given in the supplement of paper PMC8728848.
# The entries come from a sample that favours the strongest signals as a whole.
# B1: rCnSL-proB (Clitocybe nebularis) (protein)
# chain: PTFSPIFALLAFLPFGTLASLLPQTQLVFRINPNLPGPNDVFVGYRGTNNVVGAIYERDGIKDTPMNNGADAELGPGSYITDDLFTAQIFASGSAGNNPGTTATVCKIYADGVQWRGAPKGYLPVLYFGNGQAAEQTRQTYLQGLDIPGTAIRFANLAKTPNQGPTAPRQMVVPSGGLQTLLKASCFPANHAALPQVLSYFNVRAALPPGWNIRTGPEFPNWTN
# Legend:
# Test in all cases: glycan array binding signal (z-score within array); higher = stronger binding
# Settings in all cases: glycan notation: IUPAC condensed, linker removed
# [1] = molecular target: Gal(b1-4)GlcNAc(b1-3)[Gal(b1-4)GlcNAc(b1-6)]Gal(b1-4)GlcNAc
# Summary of the method: (§1)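 Glycan array data were curated from 3228 arrays in the Consortium for Functional Glycomics database and kept only where the protein sequence was available. Glycan names were converted to IUPAC-condensed notation, and columns mapping to the same glycan were averaged. The binding signal is a within-array Z-score, averaged across arrays of the same protein sequence at different concentrations or buffers and across linkers. Negative Z-scores can be read as non-binding.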
# [2] = molecular target: Gal3S(b1-4)[Fuc(a1-3)]Glc6S
# Summary of the method: as §1
# [3] = molecular target: GalNAc(b1-4)GlcNAc(b1-2)Man(a1-3)[GalNAc(b1-4)GlcNAc(b1-2)Man(a1-6)]Man(b1-4)GlcNAc(b1-4)GlcNAc
# Summary of the method: as §1
# [4] = molecular target: GlcNAc(a1-4)Gal(b1-4)GlcNAc
# Summary of the method: as §1
# [5] = molecular target: GlcNAc(b1-2)[GlcNAc(b1-4)]Man(a1-3)[GlcNAc(b1-2)Man(a1-6)]Man(b1-4)GlcNAc(b1-4)GlcNAc
# Summary of the method: as §1
# [6] = molecular target: GlcNAc(b1-3)Gal(b1-4)GlcNAc(b1-3)Gal(b1-4)GlcNAc(b1-3)Gal(b1-4)GlcNAc(b1-3)Gal(b1-4)GlcNAc(b1-2)[GlcNAc(b1-3)Gal(b1-4)GlcNAc(b1-3)Gal(b1-4)GlcNAc(b1-3)Gal(b1-4)GlcNAc(b1-3)Gal(b1-4)GlcNAc(b1-6)]Man(a1-6)[GlcNAc(b1-3)Gal(b1-4)GlcNAc(b1-3)Gal(b1-4)GlcNAc(b1-3)Gal(b1-4)GlcNAc(b1-3)Gal(b1-4)GlcNAc(b1-2)Man(a1-3)]Man(b1-4)GlcNAc(b1-4)[Fuc(a1-6)]GlcNAc
# Summary of the method: as §1
# GlcNAc(b1-3)GalNAc = molecular target: GlcNAc(b1-3)GalNAc
# Summary of the method: as §1
# [7] = molecular target: GlcNAc(b1-3)[GlcNAc(b1-4)][GlcNAc(b1-6)]GlcNAc
# Summary of the method: as §1
# [8] = molecular target: GlcNAc(b1-3)[GlcNAc(b1-6)]GalNAc
# Summary of the method: as §1
# Kdn(a2-3)Gal(b1-4)Glc = molecular target: Kdn(a2-3)Gal(b1-4)Glc
# Summary of the method: as §1
# MurNAc(b1-4)GlcNAc = molecular target: MurNAc(b1-4)GlcNAc
# Summary of the method: as §1
# [9] = molecular target: Neu5Ac(a2-3)Gal(b1-3)GalNAc
# Summary of the method: as §1
# [10] = molecular target: Neu5Ac(a2-3)Gal(b1-3)GalNAc(b1-4)[Neu5Ac(a2-3)]Gal(b1-4)Glc
# Summary of the method: as §1
# [11] = molecular target: Neu5Ac(a2-3)Gal(b1-3)GlcNAc(b1-2)Man(a1-3)[Neu5Ac(a2-3)Gal(b1-3)GlcNAc(b1-2)Man(a1-6)]Man(b1-4)GlcNAc(b1-4)GlcNAc
# Summary of the method: as §1
# [12] = molecular target: Neu5Ac(a2-3)Gal(b1-3)GlcNAc(b1-2)[Neu5Ac(a2-3)Gal(b1-3)GlcNAc(b1-4)]Man(a1-6)[Neu5Ac(a2-3)Gal(b1-3)GlcNAc(b1-2)Man(a1-3)]Man(b1-4)GlcNAc(b1-4)GlcNAc
# Summary of the method: as §1
# [13] = molecular target: Neu5Ac(a2-3)Gal(b1-3)GlcNAc6S
# Summary of the method: as §1
# [14] = molecular target: Neu5Ac(a2-3)Gal(b1-3)[Fuc(a1-4)]GlcNAc
# Summary of the method: as §1
# [15] = molecular target: Neu5Ac(a2-3)Gal(b1-3)[Fuc(a1-4)]GlcNAc(b1-3)Gal(b1-4)[Fuc(a1-3)]GlcNAc
# Summary of the method: as §1
# [16] = molecular target: Neu5Ac(a2-3)Gal(b1-4)GlcNAc(b1-3)Gal(b1-4)GlcNAc(b1-3)Gal(b1-4)GlcNAc(b1-2)Man(a1-3)[Neu5Ac(a2-3)Gal(b1-4)GlcNAc(b1-3)Gal(b1-4)GlcNAc(b1-3)Gal(b1-4)GlcNAc(b1-2)Man(a1-6)]GalNAc
# Summary of the method: as §1
# [17] = molecular target: Neu5Ac(a2-3)Gal(b1-4)GlcNAc(b1-6)[Neu5Ac(a2-3)Gal(b1-3)]GalNAc
# Summary of the method: as §1
# [18] = molecular target: Neu5Ac(a2-6)Gal(b1-4)GlcNAc(b1-2)Man
# Summary of the method: as §1
# [19] = molecular target: Neu5Ac(a2-6)Gal(b1-4)GlcNAc(b1-2)Man(a1-3)[Neu5Ac(a2-6)Gal(b1-4)GlcNAc(b1-2)Man(a1-6)]Man(b1-4)GlcNAc(b1-4)[Fuc(a1-6)]GlcNAc
# Summary of the method: as §1
# [20] = molecular target: Neu5Ac(a2-6)GlcNAc(b1-4)GlcNAc
# Summary of the method: as §1
# [21] = molecular target: Neu5Ac(a2-8)Neu5Ac(a2-8)Neu5Ac
# Summary of the method: as §1
# [22] = molecular target: Neu5Ac9Ac(a2-3)Gal(b1-3)GlcNAc
# Summary of the method: as §1
binder,measurement,setting,value
B1,glycan array binding signal (z-score),[1],-0.283
same,glycan array binding signal (z-score),[2],0.549
same,glycan array binding signal (z-score),[3],3.38
same,glycan array binding signal (z-score),[4],-0.308
same,glycan array binding signal (z-score),[5],-0.133
same,glycan array binding signal (z-score),[6],0.742
same,glycan array binding signal (z-score),GlcNAc(b1-3)GalNAc,-0.757
same,glycan array binding signal (z-score),[7],-0.62
same,glycan array binding signal (z-score),[8],-0.668
same,glycan array binding signal (z-score),Kdn(a2-3)Gal(b1-4)Glc,-1.27
same,glycan array binding signal (z-score),MurNAc(b1-4)GlcNAc,-0.477
same,glycan array binding signal (z-score),[9],-0.437
same,glycan array binding signal (z-score),[10],-0.343
same,glycan array binding signal (z-score),[11],3.69
same,glycan array binding signal (z-score),[12],0.146
same,glycan array binding signal (z-score),[13],0.395
same,glycan array binding signal (z-score),[14],-0.555
same,glycan array binding signal (z-score),[15],0.025
same,glycan array binding signal (z-score),[16],4.43
same,glycan array binding signal (z-score),[17],-0.239
same,glycan array binding signal (z-score),[18],0.328
same,glycan array binding signal (z-score),[19],0.037
same,glycan array binding signal (z-score),[20],-0.255
same,glycan array binding signal (z-score),[21],-0.203
same,glycan array binding signal (z-score),[22],-0.873
